Results taken from PubChem BioAssay AID624490 (Broad Institute, 2012).
Results with a measured potency or affinity are listed apart. Active and inactive are the calls of the source.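 Rule for the calls: active = compounds whose fitted half-maximal drop in cell ATP occurs at no more than twice the top tested dose; inconclusive = flat moderate signal drop, or unreliable curve fit; inactive = the rest.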

Experiment: A375 melanoma cell cytotoxicity, dose response, counter-screen for MITF inhibitor project, CellTiter-Glo luminescence, dry powder, set 7 (AID 624490)
Settings: A375 viability, ATP luminescence (CellTiter-Glo), 24 h; series mostly up to 35 µM
With NC1=C(NS(=O)(=O)c2ccc(Br)cc2)C(=O)c2ccccc2C1=O the outcome was “inactive”.
In the case of O=C1C(Nc2ccccc2)=C(c2ccccc2)C(=O)c2ccccc21, the outcome is reported as “inactive”.
In the case of NC1=C(NS(=O)(=O)c2ccc(Br)s2)C(=O)c2ccccc2C1=O, the outcome is reported as “inactive”.
